# Experimental data from PubChem BioAssay AID504339 (National Center for Advancing Translational Sciences (NCATS), 2011).
# Hit rate of the full screen: of about 390,000 compounds, about 17,000 (4.4%) were called active. About 8% were inconclusive and are not listed. Calls follow the shape of the dose curve; as a rule, active = well fitted inhibition curve with a large enough effect; inconclusive = small, poorly fitted or top-dose-only effect; inactive = no such curve, though single readings can be large or run the other way. The full list was thinned out, with actives kept by preference.
# Target: Lysine-specific demethylase 4A (Homo sapiens) (UniProt O75164)
# Sequence (O75164 whole entry, looked up, the tested form may be a part): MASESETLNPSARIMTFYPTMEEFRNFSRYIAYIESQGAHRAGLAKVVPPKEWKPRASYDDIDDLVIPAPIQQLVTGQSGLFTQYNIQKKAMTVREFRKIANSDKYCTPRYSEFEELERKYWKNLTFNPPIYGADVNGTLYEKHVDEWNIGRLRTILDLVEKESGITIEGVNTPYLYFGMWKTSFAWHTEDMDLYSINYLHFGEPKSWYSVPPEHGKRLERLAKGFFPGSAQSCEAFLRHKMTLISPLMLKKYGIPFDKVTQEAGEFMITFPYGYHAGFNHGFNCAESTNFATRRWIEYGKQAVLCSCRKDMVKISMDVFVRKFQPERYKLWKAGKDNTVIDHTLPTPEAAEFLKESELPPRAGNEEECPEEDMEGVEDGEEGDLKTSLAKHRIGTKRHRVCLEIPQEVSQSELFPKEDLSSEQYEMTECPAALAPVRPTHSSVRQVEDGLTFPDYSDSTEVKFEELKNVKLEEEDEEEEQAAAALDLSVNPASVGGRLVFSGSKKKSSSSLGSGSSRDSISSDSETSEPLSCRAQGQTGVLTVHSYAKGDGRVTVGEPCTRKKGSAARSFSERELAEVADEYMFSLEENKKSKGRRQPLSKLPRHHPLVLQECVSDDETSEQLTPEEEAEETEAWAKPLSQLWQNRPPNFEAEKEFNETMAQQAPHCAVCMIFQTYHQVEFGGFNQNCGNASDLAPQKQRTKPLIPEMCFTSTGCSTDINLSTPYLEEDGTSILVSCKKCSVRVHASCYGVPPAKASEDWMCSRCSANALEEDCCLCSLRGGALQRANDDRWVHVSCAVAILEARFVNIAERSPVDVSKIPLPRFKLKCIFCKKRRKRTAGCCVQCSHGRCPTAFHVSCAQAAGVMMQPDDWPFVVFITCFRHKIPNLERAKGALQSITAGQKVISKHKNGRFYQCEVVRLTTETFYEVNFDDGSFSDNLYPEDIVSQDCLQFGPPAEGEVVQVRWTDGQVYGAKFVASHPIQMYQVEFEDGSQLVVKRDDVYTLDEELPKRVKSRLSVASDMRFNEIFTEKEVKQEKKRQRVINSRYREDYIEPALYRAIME
# Assay: qHTS Assay for Inhibitors of JMJD2A-Tudor Domain; also: nearly all actives have a fitted effect of over 50% in size
# Conditions: AlphaScreen JMJD2A-Tudor / H3K4me3 peptide binding; series mostly up to 114 µM; activity change, negative = inhibition: at the top concentration
# % is scaled to controls: 0 for no effect and ±100 for the full control effect; potency is read from the fitted curve at half-maximal effect.
Compound,"activity change, negative = inhibition",Potency
COc1ccc2c(c1OC)C(=O)N(c1ncn[nH]1)C2,–,39.8 µM (active)
CC(CCCc1ccccc1)NC(=O)c1nn(-c2ccc(Cl)cc2)nc1CO (centres undefined),-3.77% (inactive),–
COc1cc2nc(SCc3ccc(F)cc3)n3nc(CCn4c(C)nc5ccccc54)nc3c2cc1OC,-21.7% (inactive),–
COc1ccc(OCC(=O)Nc2ccc(N3CCC(C)CC3)cc2)cc1,-14.1% (inactive),–
CN=C1S/C(=C\c2c(OC)cc(OC)cc2OC)C(=O)N1C,-4.79% (inactive),–
O=[N+]([O-])c1cc(-c2nc(-c3ccccc3)no2)ccc1NCc1ccco1,-32.1% (inactive),–
COc1ccccc1Nc1ncnc2c1oc1ccccc12,17.7% (inactive),–
CCCCS(=O)(=O)c1oc(-c2cccs2)nc1S(=O)(=O)c1ccccc1,-4.51% (inactive),–
COc1ccccc1C(=O)Nc1ccc(OCc2nnc3c4ccccc4c(C)nn23)cc1,-4.03% (inactive),–
Cc1nnc(OCC(=O)NCCC2=CCCCC2)c2ccccc12,-1.23% (inactive),–
COCCCNC(=O)C1CC(=O)N(CCc2ccccc2)C1 (centres undefined),-5.84% (inactive),–
C=CCC(Nc1ccccc1)c1cccc(OC)c1OC (centres undefined),28.4% (inactive),–
Cc1nn(C)c(C(=O)NNC(=S)NC2CCCCC2)c1Cl,1.49% (inactive),–
O=C(O)CCC(=O)NCc1ccc(C(=O)O)cc1,-1.53% [at 57.1 µM] (inactive),–
COc1ccccc1N1CCN(c2nc(C)cc(=O)[nH]2)CC1,-3.79% (inactive),–
COc1ccc(NC(=O)[C@H](NC(=O)[C@@H]2Cc3ccccc3CN2)c2ccccc2)cc1,-9.09% (inactive),–
CNc1ccc(-c2nc(-c3ccccc3C)no2)cc1[N+](=O)[O-],-1.66% (inactive),–
COc1ccc(Cl)cc1NC(=O)CCn1c(=O)c2cccn2c2ccccc21,-13.8% (inactive),–
Cc1ccc(C(=O)N2CC(=O)Nc3ccc(F)cc3C2c2ccc(F)cc2)cc1 (centres undefined),-6.29% (inactive),–
CC(=O)OC(COc1ccc(F)cc1)Cn1cnc2ccccc21 (centres undefined),–,79.4 µM (active)
COc1ccc(Cn2cc(C(=O)c3ccc(C)cc3)c(=O)c3cc(OC)c(OC)cc32)cc1,-31.3% (inactive),–
O=C(Nc1ccc(F)cc1F)N1CCCN(CCOc2ccccc2)CC1,-21.4% (inactive),–
CCCCOc1ccc(Cn2c(=O)oc3ccc(C)cc32)cc1OC,61.2% (inactive),–
Cc1ccc(NC(=S)N(CCCN2CCC(C)CC2)Cc2ccco2)cc1,-28.5% (inactive),–
Cc1cc2n(n1)C(c1cc(C(C)(C)C)c(O)cc1O)Nc1ccccc1-2 (centres undefined),-26.5% (inactive),–

Compound,"activity change, negative = inhibition",Potency
COc1ccc(-c2nc(S(=O)(=O)c3ccccc3)c(N3CCCCC3)o2)cc1,-10% (inactive),–
COc1ccc(C)cc1Nc1nc2ccccc2c2nnc(C)n12,-0.685% (inactive),–
Cc1ccc2oc(=O)c3cnn(CC(=O)NCc4ccccc4Cl)c3c2c1,-22.5% (inactive),–
CC1CCC(N2CC(=O)N(CCC3=CCCCC3)C(c3ccc(F)cc3)C2=O)CC1 (centres undefined),7.65% (inactive),–
CCOC(=O)c1[nH]cnc1C(=O)NC1CCCCC1,–,3.98 µM (active)
C[n+]1ccc(C(=O)NCc2ccccc2)cc1,7.97% (inactive),–
CC(=O)N1CCN(C(=O)c2cc(-c3ccc(C)o3)nc3ccccc23)CC1,-10.9% (inactive),–
COc1cccc(NC(=S)NC(=O)c2c(Cl)c(C)nn2C)c1,–,89.1 µM (active)
COC(=O)c1ccc(NC(=O)c2cccc3c2C(=O)N(C2CCCCC2)C3)cc1,-5.33% (inactive),–
O=C1CCCc2cc(S(=O)(=O)N3CCCC(C(=O)NCc4ccccc4)C3)ccc2N1 (centres undefined),-0.647% (inactive),–
CCc1ccc2ncc3c(-c4ccc(C)cc4)nn(CC(=O)NCc4ccccc4)c3c2c1,-23.7% (inactive),–
Cc1ccc(C)c(S(=O)(=O)N2CCN(C(=O)Nc3ccccc3)CC2)c1,-24% (inactive),–
CCOC(=O)c1oc2ccc(S(=O)(=O)n3nc(-c4ccccc4OC)cc3N)cc2c1C,-22.2% (inactive),–
COc1ccc(OCC(=O)Nc2nnc(-c3ccco3)s2)cc1,–,79.4 µM (active)
O=S(=O)(c1ccc(Br)cc1)c1nnn2c1nc(NC1CCCCCC1)c1sccc12,-9.52% (inactive),–
O=C(c1cccs1)c1cn(CCOc2ccc(Cl)cc2)c2ccccc12,-16.5% (inactive),–
CCOC(=O)c1cccc(NS(=O)(=O)c2cc(-c3cnc(C)o3)ccc2OC)c1,-33.4% (inactive),–
Brc1ccc(/C=N/N2CCN(C3c4ccccc4-c4ccccc43)CC2)s1,-16.7% (inactive),–
O=C(CSc1ncc(CO)n1Cc1ccc(Cl)cc1)NCc1ccc(F)cc1,-18.5% (inactive),–
Cc1ccccc1Nc1nc(N)nc(CN2CCN(c3ccccn3)CC2)n1,–,56.2 µM (active)
O=C(CN1CCN(Cc2ccccc2)CC1)Nc1ccc(F)c(F)c1,–,6.31 µM (active)
CCOC(=O)c1cnc2c(C)cc(C)cc2c1Nc1ccc(N2CCOCC2)cc1,–,35.5 µM (active)
O=C(NCc1ccc(Cl)cc1)c1ccc2c(c1)nnn2C1CCCC1,-7.14% (inactive),–
Cc1ccc(CSCC2Nc3ccc(C(=O)N4CCN(c5ccc(F)cc5)CC4)cc3NC2=O)cc1 (centres undefined),–,22.4 µM (active)
COc1ccc(CCNCc2c(C(=O)O)c(C)n(Cc3cccc(C)c3)c2C)cc1OC,-10.7% (inactive),–

Compound,"activity change, negative = inhibition",Potency
O=C(Cn1cc(SCc2cccc(Cl)c2)c2ccccc21)N1CCCCC1,8.06% (inactive),–
CCOc1ccc(-c2cc3nc(C4CCN(C(=O)OC(C)(C)C)CC4)c(C(=O)Nc4ccc(C(=O)OC)cc4)cn3n2)cc1,-12.3% (inactive),–
O=C1Nc2ccc(Br)cc2/C1=N/N=C/C1=C(N2CCOCC2)C(=C\c2ccccc2)/CC1,–,5.01 µM (active)
Cc1cc(C)c(NC(=O)CN2CCCCCC2)c(C)c1,-11.4% (inactive),–
COc1ccc(C2/C(=C(/O)c3ccc(OC(C)C)cc3)C(=O)C(=O)N2CCCN2CCOCC2)cc1 (centres undefined),-6.85% (inactive),–
CC1Cc2cc(S(=O)(=O)CCC(=O)Nc3ccc(F)c(Cl)c3)ccc2N1C(=O)C1CC1 (centres undefined),-3.45% (inactive),–
Cc1ccc(C)n1-c1nnc(N2CCC(C(=O)NCc3ccc(F)cc3)CC2)s1,-19.5% (inactive),–
Cc1cc(NC(=O)c2cccc(Cl)c2)ccc1-c1cc2ccccc2oc1=O,-15% (inactive),–
COc1ccc(CCNC(=O)c2cc(=O)c3c(C)cc(C)cc3o2)cc1OC,-22.9% (inactive),–
COc1ccc(N2CCN(Cc3nc4c(c(=O)[nH]c(=O)n4C)n3Cc3ccc(Cl)cc3)CC2)cc1,-17.5% (inactive),–
Cc1nn(-c2nc(-c3ccccc3)cc(C(F)(F)F)n2)c(C)c1Cl,33.8% (inactive),–
COc1ccc(OC)c(NC(=O)Cn2c(=O)n(Cc3ccccc3)c(=O)c3ccccc32)c1,-19.8% (inactive),–
O=C(CN1c2ccccc2S(=O)(=O)c2ccccc21)Nc1cccc(C(F)(F)F)c1,-25.7% (inactive),–
Cc1ccc(NC(=O)/C(=C\c2ccccc2)NC(=O)c2ccco2)cc1,-1.39% (inactive),–
CC1Cc2cc(/C(O)=C3\C(=O)C(=O)N(CCN4CCOCC4)C3c3ccccc3F)ccc2O1 (centres undefined),–,39.8 µM (active)
CCOc1ccc(NC(=O)Cn2cc(C(=O)c3ccc(C)cc3)c(=O)c3cc4c(cc32)OCCO4)cc1,-20.5% (inactive),–
Cc1n[nH]c(=O)n1-c1ccc(C(C)C)cc1,-2.28% (inactive),–
O=C(COC(=O)Cc1ccc(F)cc1)Nc1cc(S(=O)(=O)N2CCOCC2)ccc1N1CCCC1,-18.7% (inactive),–
Cc1ccc(NC(=O)c2cccnc2C(=O)Nc2ccc(C)cc2)cc1,-17.7% (inactive),–
O=C(Cn1c(-c2cccs2)cc2ccccc21)NCCc1ccc(Cl)cc1,-13.2% (inactive),–
Cc1ccc2c(c1)C1CN(C)CCC1N2S(=O)(=O)c1ccc(Oc2ccc([N+](=O)[O-])cc2)cc1 (centres undefined),–,22.4 µM (active)
CCCOc1ccccc1-c1nc(SCCC(=O)O)n[nH]1,-21.8% (inactive),–
NC(=O)CSc1nc2c(oc3ccccc32)c(=O)n1Cc1ccccc1,-8% (inactive),–
N#Cc1nc(Nc2cccc(Cl)c2)nc(NC2CCCC2)n1,-11.6% (inactive),–
CC1CN(CCOc2ccccc2[N+](=O)[O-])CC(C)O1 (centres undefined),–,22.4 µM (active)

Compound,"activity change, negative = inhibition",Potency
Cc1cc2oc(C(=O)N(Cc3ccc(Cl)cc3)Cc3ccco3)c(C)c2cc1Cl,-4.86% (inactive),–
COc1ccc(CNC(=O)c2cc3c(=O)[nH]c4ccc(C)cc4c3s2)c(OC)c1,-7.27% (inactive),–
O=C(NC1(C(F)(F)F)N=C(c2ccccc2)N(C2CCCCC2)C1=O)c1ccccc1F (centres undefined),-15.3% (inactive),–
COC(=O)c1ccccc1NC(=O)c1ccc(C#N)cc1,-6.85% (inactive),–
Cc1ccc(CN2C(=O)SC(Nc3ccccc3)C2=O)cc1 (centres undefined),14.8% (inactive),–
COc1ccc(-c2c(-c3cc(OC)cc(OC)c3)n(C)c3ccc(-c4ccn[nH]4)cc23)cc1,–,22.4 µM (active)
COc1ccc(C2CC(=O)Nc3c2c(=O)nc2c(C)cccn32)cc1OC (centres undefined),-18.9% (inactive),–
CCCN(C(=O)Cn1cc(S(=O)(=O)N2CCN(c3ccccc3F)CC2)c2ccccc2c1=O)c1cccc(C)c1,-9.25% (inactive),–
Cc1cccc(C2CC(=O)Oc3c2c(=O)n(C)c2ccccc32)c1 (centres undefined),-23.5% (inactive),–
CC(=O)Nc1ccccc1NC(=O)c1cc(C)cc(C)c1,–,11.2 µM (active)
Cc1cc(OCC(=O)NC2CCN(C)CC2)ccc1[N+](=O)[O-],-9.59% (inactive),–
CCN(c1ccccc1)S(=O)(=O)c1ccc(NC(=O)C(C)(C)C)cc1,-16% (inactive),–
C=CCn1c(-c2ccccc2OCC)n[nH]c1=S,–,4.47 µM (active)
CC(=O)N1c2ccccc2N(Cc2ccc([N+](=O)[O-])cc2)C(=O)C1(C)C,-30.2% (inactive),–
COCCCNCCOCCOc1ccc(Cl)cc1Br,–,1.78 µM (active)
CCOc1ccccc1NC(=O)C1=C(C)Nc2ncnn2C1c1ccc(NC(C)=O)cc1 (centres undefined),-9.27% (inactive),–
CCOc1ccc(NC(=O)C(CC(C)C)N2Cc3ccccc3C2=O)cc1 (centres undefined),0% (inactive),–
CCOC(=O)c1nnn(CC(=O)NC(=O)Nc2ccccc2F)c1C(=O)OCC,-9.21% (inactive),–
COc1ccccc1NC(=O)c1cc(S(=O)(=O)NCCc2ccccc2)ccc1F,-22.6% (inactive),–
CC(NC(=O)c1cc(Sc2ccc(F)cc2F)nc2ccccc12)c1ccccc1 (centres undefined),-26% (inactive),–
C/C(=N/NC(=O)CC(=O)N/N=C(\C)c1ccc([N+](=O)[O-])cc1)c1ccc([N+](=O)[O-])cc1,-23.1% (inactive),–
Cc1ccc2nc(COc3cccc(NC(=O)Nc4ccc(C)c(Cl)c4)c3)cc(=O)n2c1,-19.2% (inactive),–
COc1cc(NC(=O)c2noc3c2CSc2ccccc2-3)cc(OC)c1OC,-1.66% (inactive),–
COc1ccc(CCNc2nc(-c3ccc(Cl)cc3)cc(C(F)(F)F)n2)cc1OC,8.53% (inactive),–
